According to PubChem BioAssay (NCI):
Several values for one entry are separate records, joined by “and”; a condition that tells them apart may be missing. Equal values may be shown once. About 83,000 compounds went through this panel and 20% of them were active in at least one assay; those are over-represented in the sample as a whole.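 Single-concentration screen, 48 h exposure, 96-well plates. Endpoint: percent growth. Below 10 = active.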 Unmarked numbers belong to inactive results. Activity calls are given as the source filed them.

Key:
Assay in all cases: NCI-60 one-dose screen, 48 h (100 = growth as untreated, 0 = no growth, -100 = all killed)
Conditions in all cases: 10 µM unless noted
HCT-15 colon = test system: HCT-15 colon
HT29 colon = test system: HT29 colon
SNB-75 CNS = test system: SNB-75 CNS
SNB-19 CNS = test system: SNB-19 CNS
U251 CNS = test system: U251 CNS
PC-3 prostate = test system: PC-3 prostate
SK-MEL-5 melanoma = test system: SK-MEL-5 melanoma
UACC-62 melanoma = test system: UACC-62 melanoma
LOX IMVI melanoma = test system: LOX IMVI melanoma
SK-MEL-28 melanoma = test system: SK-MEL-28 melanoma
SK-MEL-2 melanoma = test system: SK-MEL-2 melanoma
EKVX NSCLC = test system: EKVX NSCLC
SN12C renal = test system: SN12C renal
UO-31 renal = test system: UO-31 renal
TK-10 renal = test system: TK-10 renal
ACHN renal = test system: ACHN renal
CAKI-1 renal = test system: CAKI-1 renal
A498 renal = test system: A498 renal
HL-60(TB) leukemia = test system: HL-60(TB) leukemia
CCRF-CEM leukemia = test system: CCRF-CEM leukemia

| Compound | growth (HCT-15 colon) | growth (HT29 colon) | growth (SNB-75 CNS) | growth (SNB-19 CNS) | growth (U251 CNS) | growth (PC-3 prostate) | growth (SK-MEL-5 melanoma) | growth (UACC-62 melanoma) | growth (LOX IMVI melanoma) | growth (SK-MEL-28 melanoma) | growth (SK-MEL-2 melanoma) | growth (EKVX NSCLC) | growth (SN12C renal) | growth (UO-31 renal) | growth (TK-10 renal) | growth (ACHN renal) | growth (CAKI-1 renal) | growth (A498 renal) | growth (HL-60(TB) leukemia) | growth (CCRF-CEM leukemia) |
| --- | --- | --- | --- | --- | --- | --- | --- | --- | --- | --- | --- | --- | --- | --- | --- | --- | --- | --- | --- | --- |
| O=C1C=C(N2CC2)c2ccccc2C1=O | 79.6% | 73.4% | 90.2% | 82.7% | 65.3% | 44.3% | 59.7% | 97.8% | 39% | 111% | 90.7% | 114% | 51.2% | 53.9% | 118% | 21% | 32.3% | 102% | 8.35% (active) | -11.5% (active) |
| Cc1cc[c-]cc1.Fc1c[c-]c(-c2ccccn2)c(F)c1.[Pt+2].c1ccc([PH+](c2ccccc2)c2ccccn2)cc1 | 74.1% | 22.9% | 22.7% | 49.5% | 27% | 37.4% | 77.5% | 64.5% | 31.2% | 39.4% | 71.8% | 65.3% | 52.1% | 58.4% | 75.9% | 69% | 54.7% | 82.7% | 38.2% | 19.9% |
| Nc1ccc2c(c1)Cc1cc(N)ccc1-2 | 85.3% | 98.8% | 74% | 103% | 94.9% | 84.9% | 95.8% | 96% | 105% | 92.6% | 89.9% | 61.2% | 90.5% | 62.6% | 106% | 97% | 86.4% | 84.9% | 100% | 60.1% |
| Cc1ccc(NC2=N[C@]34CC(=O)CC[C@]3(C)[C@H]3CC[C@]5(C)C(=O)CC[C@H]5[C@@H]3C[C@@H]4S2)c(C)c1 | 0.807% (active) | 3.81% (active) | 35.1% | 44% | 18.4% | 15.8% | 51.4% | 39% | -16.6% (active) | 50.8% | 72.6% | 51.9% | 26.2% | 34.3% | 63.3% | 32.3% | 49.8% | 66.7% | 9.29% (active) | 7.99% (active) |
| CN(C)C(=S)SSC(=S)N(C)C | 93.9% and 113% | 61.1% and 92.2% | 109% and 104% | 98.7% and 98.8% | 81.2% and 75.7% | 75.5% and 91.1% | 82% | 97.4% and 96.2% | 104% and 108% | 116% and 114% | 109% and 108% | 69.4% and 92.7% | 106% and 94.8% | 79.1% and 80.5% | 106% and 101% | 100% | 90.9% | 95.1% | 113% | 68% and 91.5% |
| CC(=O)OC1CC2(O)C(CCC3(C)C(c4ccc(=O)oc4)CCC32O)C2(C)CCC(OC3OC(CO)C(O)C(O)C3O)C=C12 (stereo not given) | -85.2% (active) | -55% (active) | -61.4% (active) | -94% (active) | -92.1% (active) | -55.2% (active) | -91.9% (active) | -65.6% (active) | -85.4% (active) | -31.7% (active) | -23.2% (active) | -89.1% (active) | -6.05% (active) | -80.8% (active) | -92.3% (active) | -79.8% (active) | -93.5% (active) | -33.8% (active) | -46.1% (active) | -25.1% (active) |
| CC1(C)C2CCC1(CS(=O)(=O)O)C(=O)C2 (stereo not given) | 91.7% and 104% | 98.2% and 108% | 95% and 82.9% | 101% and 109% | 90.8% and 101% | 94.6% and 94.5% | 105% and 115% | 88.3% and 93.2% | 77.1% and 100% | 109% and 126% | 107% and 106% | 101% and 94.6% | 87.1% and 111% | 86% and 110% | 96% and 87.3% | 95.9% and 105% | 97.5% and 84.5% | 84.3% and 96.9% | 104% and 80.1% | 96.1% and 103% |
| CC[C@H](C)[C@H](NC(=O)CN(C)C)C(=O)N(C)[C@H](C[C@@H](OC(C)=O)c1nc(C(=O)NC23C4C5C2C2C3C4C52C(=O)OC)cs1)C(C)C (stereo not given in full) | 14.7% | 2.31% (active) | 30.1% | 40.2% | 16.7% | 25.6% | 5.45% (active) | 29.9% | 15.3% | 61.5% | 34% | 40.4% | 31.8% | 54.9% | 57.7% | 42.6% | 44.8% | -1.71% (active) | -26.5% (active) | 6.24% (active) |
| C=CC[PH+](c1ccccc1)c1ccccc1.C=CC[PH+](c1ccccc1)c1ccccc1.[Pt+2].[S-]c1nc2ccccc2[nH]1.[S-]c1nc2ccccc2[nH]1 | 70% | -30.4% (active) | -64.5% (active) | 5.65% (active) | -83% (active) | 9.47% (active) | -94.9% (active) | -48.9% (active) | -95% (active) | -47.1% (active) | -72.9% (active) | 33% | -4.98% (active) | 35.2% | -12.2% (active) | 42.3% | 25% | -16.1% (active) | -20.8% (active) | 6.12% (active) |
| CC1(C)S[C@H]2CC[C@H]3OC(=O)[C@@H]1N23 | 106% | 106% | 90.9% | 101% | 115% | 87% | 111% | 93.4% | 103% | 108% | 94.4% | 88.4% | 119% | 53.9% | 91.9% | 114% | 66.6% | 93.1% | 60.9% | 82.9% |
| CC[C@H](C)[C@H](NC(=O)[C@H]1CCCCN1C)C(=O)N(C)[C@H](C[C@@H](OC(C)=O)c1cccc(C(=O)N[C@@H](Cc2ccccc2)C[C@H](C)C(=O)OC)n1)C(C)C | 8.45% (active) | -5.46% (active) | 23.5% | 33.1% | 14.3% | 18.9% | -14.5% (active) | 38.6% | 14.6% | 62.8% | 22.1% | 53.4% | 29.8% | 40.7% | 34.4% | 24.6% | 25.4% | -5.01% (active) | -42.9% (active) | 14.4% |
| c1ccc(CCN2CCCCC2)nc1 | 74.1% | 95.8% | 78.8% | 109% | 107% | 84.8% | 115% | 97.9% | 107% | 104% | 111% | 102% | 93.5% | 96.4% | 103% | 91.6% | 89.4% | 107% | 78.4% | 83.6% |
| Cc1cc2c(cc1-c1ccnc(/C=C/C(=O)O)c1)C(C)(C)CCC2(C)C | 86.1% | 97.9% | 80.3% | 90.7% | 84.1% | 86.8% | 67.9% | 72.2% | 46.9% | 92.9% | 93.9% | 86.1% | 88% | 62.1% | 115% | 81.6% | 91.8% | 73.7% | 59.2% | 95.7% |
